Source: paper PMC4336329 (PLoS ONE, 2015)
Screen size: about 310,000 compounds; about 14,000 (4.5%) showed an effect of 50% or more. Effects have a minus sign here. What follows is part of a selection rich in strong results, with near analogues and random picks from the rest.

target: human ether-à-go-go-related gene (hERG) potassium channel (human, UniProt Q12809); experiment: primary screen, population patch clamp on CHO cells stably expressing hERG; higher = less effect of the substance
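Note: peak tail current of the secondary pulse compared with the same well before compound.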

Sequence of human ether-à-go-go-related gene (hERG) potassium channel (Q12809 whole entry, looked up): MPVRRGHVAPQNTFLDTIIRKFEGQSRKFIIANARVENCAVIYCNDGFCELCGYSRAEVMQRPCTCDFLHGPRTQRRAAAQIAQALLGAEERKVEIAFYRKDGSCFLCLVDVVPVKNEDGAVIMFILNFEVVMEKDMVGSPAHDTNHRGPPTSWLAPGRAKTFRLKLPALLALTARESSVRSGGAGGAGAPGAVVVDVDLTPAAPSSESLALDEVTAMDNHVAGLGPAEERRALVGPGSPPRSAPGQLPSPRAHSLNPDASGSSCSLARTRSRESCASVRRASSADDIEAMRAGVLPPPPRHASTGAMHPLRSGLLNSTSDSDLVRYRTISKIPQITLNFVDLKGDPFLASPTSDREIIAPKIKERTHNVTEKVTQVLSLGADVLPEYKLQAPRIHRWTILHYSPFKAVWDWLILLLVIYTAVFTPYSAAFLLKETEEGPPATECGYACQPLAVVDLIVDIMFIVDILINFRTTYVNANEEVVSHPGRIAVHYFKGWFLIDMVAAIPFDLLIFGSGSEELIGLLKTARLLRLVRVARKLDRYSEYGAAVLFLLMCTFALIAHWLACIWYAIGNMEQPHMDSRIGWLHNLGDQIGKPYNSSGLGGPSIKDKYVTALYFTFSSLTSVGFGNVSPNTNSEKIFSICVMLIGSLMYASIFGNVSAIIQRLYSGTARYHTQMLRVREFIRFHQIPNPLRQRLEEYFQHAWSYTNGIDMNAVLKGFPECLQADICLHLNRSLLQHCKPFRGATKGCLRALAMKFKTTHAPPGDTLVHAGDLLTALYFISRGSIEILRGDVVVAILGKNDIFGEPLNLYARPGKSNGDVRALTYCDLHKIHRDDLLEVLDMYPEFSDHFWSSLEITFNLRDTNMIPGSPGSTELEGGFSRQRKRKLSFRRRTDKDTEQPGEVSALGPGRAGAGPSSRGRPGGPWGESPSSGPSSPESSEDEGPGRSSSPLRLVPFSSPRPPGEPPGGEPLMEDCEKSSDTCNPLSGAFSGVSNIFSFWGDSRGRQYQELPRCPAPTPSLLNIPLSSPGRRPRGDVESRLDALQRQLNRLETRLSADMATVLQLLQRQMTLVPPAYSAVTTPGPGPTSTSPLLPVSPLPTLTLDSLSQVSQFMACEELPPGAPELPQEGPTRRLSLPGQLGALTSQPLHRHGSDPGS

Row | Compound | hERG current change (%, negative = inhibition) at 10uM [%]
1 | CCOC(=O)c1c(NC(=O)C2CCCCC2)sc2c1CCN(CC)C2.Cl | -51.7
2 | Cl.c1ccc(-c2csc(=Nc3cccnc3)n2CC2CCCO2)cc1 (stereo not shown) | -31.4
3 | O=C(CCN1CCN(c2ccc([N+](=O)[O-])cc2)CC1)c1ccc(Cl)cc1 | -72.4
4 | CCOC(=O)N1CCN(C(=O)CSc2ccc(-c3ccncc3)nn2)CC1 | -0.414
5 | Cn1c(-c2cccc([N+](=O)[O-])c2)cnc1NCc1cccc([N+](=O)[O-])c1.O=C(O)C(=O)O | -77.8
6 | Cc1cccnc1NC(=O)C1CCN(S(=O)(=O)c2ccc3c(c2)CCC(=O)N3)CC1 | 16.1
7 | O=[N+]([O-])c1cc(Cl)ccc1NCCc1ccccn1 | -16.8
8 | COc1ccc(OC)c(-n2cc3c(=O)n(C)c(=O)n(C)c3c2)c1 | -8.58
9 | COCCNC(=O)c1cc2cc3ccc(OC)cc3nc2o1 | 12.8
10 | Br.CCCCn1c(=N)n(CC(=O)c2ccc([N+](=O)[O-])cc2)c2ccccc21 | -71.7
11 | Cc1nn2c(COc3ccc(NC(=O)c4ccccc4)cc3)nnc2c2ccccc12 | 4.38
12 | CC(=O)Nc1sc2c(c1C(N)=O)CCCC2 | 22.8
13 | Cc1ccc(-c2nn3c(C)nnc3c3ccccc23)cc1S(=O)(=O)NCc1ccco1 | -33.3
14 | CCOC(=O)c1[nH]c(C)c(C(=O)N(C)C)c1C | 4.87
15 | CCOC(=O)c1ccc(-c2ccc(CO)o2)cc1 | -6.44
16 | COc1ccccc1/C=C/[C@@H]1C[C@H]2CN(Cc3cccc(Cl)c3)C(=O)[C@]23CCCN13 | -75.4
17 | CCN(CC)S(=O)(=O)c1ccc(N2CCCCC2)c(C(=O)Nc2ccccc2N2CCOCC2)c1 | -51.1
18 | O=C(NCCCN1CCc2ccccc2C1)Nc1ccc(Cl)cc1 | -65.5
19 | CN1C(=O)c2ccccc2Sc2ccc(NC(=O)N3CCOCC3)cc21 | -7.88
20 | CS(=O)(=O)N1N=C(c2cccs2)CC1c1ccccc1 (stereo not shown) | -11.3
21 | CCOc1cc(CNCCc2cccc(F)c2)ccc1OC.O=C(O)C(=O)O | -43.8
22 | Cc1ccc2c(c1)C(c1ccccc1)N(C(=O)c1ccc(F)cc1)CC(=O)N2 (stereo not shown) | -6.99
23 | O=C(Nc1nc(-c2ccc(F)cc2)cs1)c1cnccn1 | -0.514

Row | Compound | hERG current change (%, negative = inhibition) at 10uM [%]
24 | CCOC(=O)C1CCCN(c2c(N3CCN(C)CC3)c(=O)c2=O)C1 (stereo not shown) | 8.41
25 | CCOc1ccc(CN2CCN(CCCc3ccccc3)C(CCO)C2)cc1 (stereo not shown) | -75.5
26 | COC(=O)C1=C(c2ccccc2)C[C@@H]2CC[C@H]1N2C(=O)N1CCCCC1 | -4.4
27 | CCOC(=O)N1CCN(CC(=O)Nc2ccc(OC)cc2)CC1 | -15.2
28 | O=C(C1CCCCC1)N(Cc1ccccc1)c1ccccn1 | 1.25
29 | O=C1c2ccccc2C(Nc2ccc(S(=O)(=O)N3CCCCC3)cc2)N1Cc1ccco1 (stereo not shown) | -22.7
30 | CCC(C(=O)NC1CC1)n1nc(C)c2c(C)n(-c3ccccc3)nc2c1=O (stereo not shown) | 8.02
31 | COC(C(=O)N/N=C(\C)CC(=O)Nc1ccc(N(C)C)cc1)c1ccccc1 (stereo not shown) | 15.3
32 | Cc1ccccc1NC(=O)Cn1nnc2ccccc21 | -12
33 | COc1ccc(-n2c(=S)[nH]c3ncccc3c2=O)cc1 | 7.98
34 | CC(C)NC(=O)c1ccccc1NC(=O)Cc1ccc([N+](=O)[O-])cc1 | -33.8
35 | CCNC(=O)c1sc2cc(C)ccc2c1Cl | -3.25
36 | O=C(COC(=O)c1ccccn1)Nc1ncc(C(F)(F)F)cc1Cl | -11.7
37 | CN(CC1CCCN(CCc2ccc(Cl)cc2)C1)C(=O)c1ccoc1 (stereo not shown) | -85.7
38 | CCN(CC)CCn1c(C)nc2c(sc3nc4c(cc32)COC(C)(C)C4)c1=O | -22.3
39 | Cc1cc(NC(=O)c2c([N+](=O)[O-])cnn2C)no1 | 14.2
40 | C[n+]1cn(Cc2ccc(C#N)cc2)c2ccccc21.[Cl-] | 2.75
41 | CC(=O)c1ccc(C(=O)N2CCCC(C(=O)c3cc(F)ccc3F)C2)s1 (stereo not shown) | 2.88
42 | O=C(Nc1ccccc1)NC1(C(=O)N2CCN(C(=O)c3ccco3)CC2)CCCCC1 | 0.526
43 | C(=N\Nc1nc(Nc2ccccc2)nc(Nc2ccccc2)n1)/c1cccnc1 | -4.87
44 | CC(=O)Nc1ccccc1NC(=O)C/C(C)=N/NC(=O)Cc1cccc2ccccc12 | 10.8
45 | COc1cccc2cc(C(C)N(CCCN3CCOCC3)C(=S)Nc3ccccc3C)oc12 (stereo not shown) | -7.78
46 | COc1ccc(S(=O)(=O)N2CCC(N3CCN(Cc4ccccc4)CC3)CC2)cc1.O=C(O)C(=O)O | -39.2
